Compound activity: PubChem, National Center for Advancing Translational Sciences (NCATS)
POLB inh – blocks human DNA polymerase beta activity; Pol beta primer extension/strand displacement, fluorescence kinetic; Potency, µM (highest dose often 114 µM), for inactives: at the top dose activity change, negative = inhibition, usual class: inhibitors; actives 1.3% (n = 340,000); AID 485314; note: potency is the fitted concentration of half-maximal effect; % is set by controls: 0 for no effect and ±100 for the full control effect
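Preincubation: enzyme (10 nM) with compound, 15 min, RT. Reaction: substrate added to 50 nM final. Reads: 0 and 10 min. Analysis: normalized, Hill fit.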
12-LOX inh – blocks human arachidonate 12S-lipoxygenase. P18054. AID 1671190. actives 1.1% (n = 580,000). Potency, µM (series often up to 108 µM), for the others: at the top dose activity change, negative = inhibition, usual class: inhibitors. purified 12hLO, xylenol orange hydroperoxide absorbance; note: potency is the fitted concentration of half-maximal effect; % is set by controls: 0 for no effect and ±100 for the full control effect
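Purified human 12hLO (150 nM final) in 25 mM Hepes, 0.01% Triton X-100, pH 7.0 was preincubated 15 min at room temperature with compound. Then 40 uM arachidonic acid was added, 30 min. Hydroperoxide was read by Fe-XO absorbance ratio 573/405 nm.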
POLK inh – inhibitors of human DNA polymerase kappa; Q9UBT6; Potency, µM (series often up to 107 µM), inactives show top-dose activity, negative = inhibition, hits mostly inhibitors; actives 0.53% (n = 400,000); purified Pol kappa, fluorescent DNA synthesis assay, 10 min; note: potency is the fitted concentration of half-maximal effect; % is set by controls: 0 for no effect and ±100 for the full control effect
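10 nM Pol kappa preincubated 15 min at room temperature with compounds, then reaction started with substrate at 50 nM final. Fluorescence read kinetically at 0 and 10 min; buffer-only wells served as negative control.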
POLI inh – inhibitors of human DNA polymerase iota; Q9UNA4; actives 1% (n = 390,000); Potency, µM (doses to about 115 µM), inactives show at the highest dose activity, negative = inhibition, most hits filed as inhibitors; AID 588590; Pol iota fluorescent replication assay, 10 min; note: potency is the fitted concentration of half-maximal effect
Target sequence (Q9UNA4 whole entry, looked up): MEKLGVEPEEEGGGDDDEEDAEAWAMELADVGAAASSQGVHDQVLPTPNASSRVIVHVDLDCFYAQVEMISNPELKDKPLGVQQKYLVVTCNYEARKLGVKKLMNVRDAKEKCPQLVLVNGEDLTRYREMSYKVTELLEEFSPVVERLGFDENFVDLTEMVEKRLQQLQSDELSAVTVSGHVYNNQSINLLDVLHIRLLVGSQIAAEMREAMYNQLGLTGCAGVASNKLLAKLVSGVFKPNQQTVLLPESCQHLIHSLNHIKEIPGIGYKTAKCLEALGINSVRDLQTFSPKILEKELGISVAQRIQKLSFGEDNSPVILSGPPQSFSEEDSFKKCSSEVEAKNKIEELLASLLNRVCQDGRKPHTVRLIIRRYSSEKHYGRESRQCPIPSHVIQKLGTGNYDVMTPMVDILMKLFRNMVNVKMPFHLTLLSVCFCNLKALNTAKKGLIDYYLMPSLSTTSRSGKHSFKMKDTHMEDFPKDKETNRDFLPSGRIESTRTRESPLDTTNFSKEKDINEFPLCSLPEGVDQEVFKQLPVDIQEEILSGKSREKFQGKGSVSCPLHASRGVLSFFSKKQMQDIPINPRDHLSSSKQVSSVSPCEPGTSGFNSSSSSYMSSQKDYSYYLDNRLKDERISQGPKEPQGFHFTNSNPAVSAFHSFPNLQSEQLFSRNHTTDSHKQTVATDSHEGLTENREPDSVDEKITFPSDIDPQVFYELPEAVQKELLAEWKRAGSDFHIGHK
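Pol iota at 10 nM preincubated 15 min with compounds at room temperature; reaction started with fluorescent substrate, 50 nM final. Fluorescence read kinetically at 0 and 10 min; buffer-only wells as negative control.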
PI5P4K alpha inh – inhibitors of human PI5P4K alpha | P48426 | PI5P4Kalpha enzyme, ADP-Glo luminescence, 60 min; active compounds read low | max response, % | actives 1.2% (n = 330,000) | AID 652105; active = max response of -50% or lower; inconclusive = between -30% and -50%; inactive = -30% or higher; note: value at the top dose of about 77 µM; % is set by controls: 0 for no effect and ±100 for the full control effect
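Quantitative HTS of the MLSMR library against PI5P4Kalpha with substrate. ATP added last at 5 microM final; room temperature, 60 minutes. Remaining ATP depleted, ADP converted and read as luminescence.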
Pol eta inh – DNA polymerase eta (human) inhibition; Q9Y253; recombinant Pol eta, fluorescent DNA replication assay; Potency, µM (doses to about 114 µM), for inactives: at the highest dose activity change, negative = inhibition, hits mostly inhibitors; actives 1.2% (n = 390,000); AID 588591; note: potency is the fitted concentration of half-maximal effect; % is set by controls: 0 for no effect and ±100 for the full control effect
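Fluorescent replication assay: 50 nM final substrate added after a 15 min room-temperature compound preincubation with 10 nM enzyme. Signal taken at 0 min and again at 10 min.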
ADP-Glo counter – ADP-Glo luciferase interference, PI5P4K counter-screen; shares compounds with PI5P4K alpha inh; ADP-Glo detection counter-screen, luciferase luminescence, no enzyme; Potency, µM (titrated, usually from 76.9 µM), without a hit: at the top dose activity change, negative = inhibition, usual class: inhibitors; 1,100 tested, under 10 active
* = called active by the depositor; ? = inconclusive; . = not tested or not shown; ! = not confirmed by another sample; [ ] = remark or other dose. In the library only some 2.9% were active in any assay of this set; here they are far more common. Unless noted, calls come from the whole dose curve; as a rule, active = well fitted curve in the direction sought with a large enough effect; inconclusive = small, poorly fitted or top-dose-only effect, or another doubt; inactive = no such curve, though single readings can be large; an effect the other way counts as inactive or inconclusive.

SMILES | POLB inh | 12-LOX inh | POLK inh | POLI inh | PI5P4K alpha inh | Pol eta inh | ADP-Glo counter
O=C1NC(c2ccc(Cl)c([N+](=O)[O-])c2)Nc2ccccc21 (centres undefined) | -10% | ? | -13% | -28% | 4 | -12% | .
O=C(CN1CCCCC1)Nc1nnc(-c2ccc([N+](=O)[O-])cc2)s1 | 8% | -14% | -12% | -23% | -70* | 18µM* | 1%
OCc1ccc(CN2Cc3[nH]cnc3C[C@H]2c2nc(-c3ccc4ccccc4c3)no2)o1 | . | 13%[176 µM] | . | . | . | . | .
CN1CCN(c2ccc(-c3cc(NC=O)c4ncc(-c5ccc(F)c(Cl)c5)n4c3)cc2)CC1 | . | -15% | . | . | -29 | . | .
O=C(COC(=O)CCc1nc2ccccc2c(=O)[nH]1)Nc1ccc(Cl)cn1 | 3% | ? | -4% | 62% | -55* | -34% | 1%
CCN(CC(=O)Nc1ccc(NC(C)=O)cc1)C(=O)c1cc2c(s1)CCCC2 | . | 9% | -22% | ? | -50* | ? | -6%
O=C(NC(NNc1ccc([N+](=O)[O-])cc1)(C(F)(F)F)C(F)(F)F)c1ccccc1Cl | 10% | ? | -9% | ? | . | -11% | .
CC(C)c1nn2c(=O)cc(COC(=O)c3cccc(NC(=O)c4cccs4)c3)nc2s1 | 0% | -14% | 0%[60.1 µM] | -6% | . | -21% | .
Cc1cccc(NC(=O)CNC(=O)c2sc3ccccc3c2Cl)n1 | . | -5% | -20% | 24% | -51* | 1% | -8%
COc1ccc(CNC(=S)NCc2ccc(OC)cc2)cc1 | 3% | ? | 10% | -15% | 2 | -17% | .
CC(C)(C)c1ccc(NC(=O)C2=CC=CN3CCS(=O)(=O)N=C23)cc1 | . | 4% | 6% | 7% | 4 | -2% | 3%
CCCOC(=O)c1cc(NC(=O)c2cccc(C)c2OC)ccc1N1CCOCC1 | . | 76% | . | . | . | . | .
Cc1cccc(NC(=O)CSc2ccc(-c3ccccn3)nn2)c1C | 5% | 4% | 5% | 89% | 4 | -18% | .
O=C(Nc1nnc(SCc2ccc(Cl)cc2)s1)c1ccco1 | 17% | 0% | -1% | ? | -57* | -10% | 4%
CCOC(=O)c1sc(NC(=O)Nc2ccccc2F)nc1C | -24% | 9% | -13% | 39% | 3 | -12% | .
Cc1ccc(S(=O)c2ccc(NC(=O)C3CC3)cc2C#N)cc1 (centres undefined) | 24% | -9% | -2% | -2% | -63* | -5% | -6%
COc1ccc(C2(c3ccc(OC)cc3)C=Cc3c(ccc4ccc(O)cc34)O2)cc1 | . | -25% | . | . | . | . | .
O=C(CCS(=O)(=O)c1ccc2c(c1)NC(=O)CS2)NCCc1ccc(Cl)cc1 | 7% | -7% | -4% | 17% | -60* | -23% | 0%
Clc1ccc2nc(-c3ccco3)c(Cc3ccccc3)n2c1 | . | 18µM* | . | . | -65* | . | 1%
Cc1cccc(-n2c(=S)[nH]c3sc4c(c3c2=O)CCc2ccccc2-4)c1 | 5% | 16µM* | -25% | 64% | -77* | -8% | 0%
CC1CCc2c(sc3ncnc(NS(=O)(=O)c4cccs4)c23)C1 (centres undefined) | 27% | ? | -3% | 6% | -55* | -17% | 2%
CCOC(=O)c1cnc(-n2nc(C)cc2C)[nH]c1=O | -3% | 58% | 10% | ? | 1 | 9% | .
COc1cccc(CNS(=O)(=O)c2ccccc2Br)c1OC | . | -5% | -5% | 8% | -60* | -19% | 1%
O=C(COC(=O)c1ccc(S(=O)(=O)NCc2ccco2)cc1)Nc1ncc(Cl)cc1Cl | ? | -7% | -11% | 64% | -13 | -28% | .
Cc1ccc(Nc2nnc(SCC(=O)NCc3ccco3)s2)cc1 | 10µM* | 15% | ? | -21% | -52* | ? | 5%
CC1=Nc2c(cnn2-c2ccc(C)c(Cl)c2)C2=NCCCN12 | . | 2% | . | . | . | . | .
COc1cc(-c2cc(=O)c3ccc(O)cc3o2)cc(OC)c1OC | . | 0% | . | . | . | . | .
